“And” between values parts separate entries of the source, which are not always exact repeats. Equal entries are not always repeated. In all, about 350,000 compounds went through this assay and about 6,000 (1.7%) were called active. Another 5% or so got no clear call; they are omitted. This is one part of a sample in which actives are shown more often than they occur. No stated cut-off is given here; in the data, active means CPE inhibition above about 20% (passing the limit was not always enough); inconclusive means no clear call, values can overlap the other calls; tested in BHK-21 cells. Some structures have more than one record in an assay (separate samples or runs), and their calls can disagree.
Experiment: inhibitors of DENV2 cytopathic effect, primary screen, cell-based, plate reader, single concentration (AID 651640);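 further: 0% = median of neutral control wells and 100% = median of positive control wells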
Details: DENV2-infected cells, cytopathic effect rescue, at 9.99 µM, stronger effect = higher value

Structure (SMILES) | CPE inhibition
C[C@@H]1CN([C@@H](C)CO)C(=O)c2cc(-c3cncnc3)cnc2O[C@@H]1CN(C)Cc1ccncc1 | 15% (inactive)
C[C@@H]1CN([C@@H](C)CO)C(=O)c2cccc(NC(=O)CCCCCC(=O)Nc3ccccc3N)c2O[C@H]1CN(C)C(=O)Nc1cccc2ccccc12 | 20.8% (active)
C/C=C/c1ccc2c(c1)O[C@H](CN(C)C(=O)c1ccc3c(c1)OCO3)[C@@H](C)CN([C@H](C)CO)S2(=O)=O | 19.1% (inactive)
CCCc1nc2ccccc2n1C(C)C(=O)NC(C)(C)C (configuration not stated) | 34.6% (active)
CN(C)C(=O)c1ccc(-c2ccc(C3[C@H]4CNC[C@@H]3N4C(=O)Nc3cc(F)ccc3F)cc2)cc1 (some centres not stated) | 1.83% (inactive)
CCOC(=O)[C@H]1[C@H]2COc3ccc(C)cc3[C@@H]2N2C(=O)CN(Cc3ccc(F)cc3)C(=O)[C@@]12C | -7.57% (inactive)
CCCCCCNC(=O)O[C@]12C[C@@H](C(=O)OC)[C@@H](C(=O)OC)C[C@@]1(O)CN(S(=O)(=O)c1ccc(C)cc1)C2 | -1.36% (inactive)
CO[C@@H]1CN(C)C(=O)c2ccc(NS(=O)(=O)c3c(C)noc3C)cc2OC[C@H](C)NC[C@@H]1C | -11.3% (inactive)
Cc1ccc(S(=O)(=O)N(C)C[C@H]2OCCCC[C@@H](C)Oc3ccc(NC(=O)NC4CCCCC4)cc3C(=O)N([C@H](C)CO)C[C@@H]2C)cc1 | 0.877% (inactive)
O=S(=O)(c1ccccc1F)N1[C@@H]2CNC[C@H]1C2c1ccc(-c2cncnc2)cc1 (some centres not stated) | -1.33% (inactive)
C[C@@H]1CN([C@H](C)CO)C(=O)Cc2cc(NC(=O)Nc3ccc(C(F)(F)F)cc3)ccc2O[C@H]1CN(C)Cc1ccc(-c2ccccc2)cc1 | -23% (inactive)
CN(C)C(=O)c1cccc(-c2ccc3c(c2)[C@@H]2[C@@H](CCN2Cc2nccs2)[C@@H](CO)N3)c1 | -14% (inactive)
C[C@@H]1CCCCO[C@@H](CN(C)S(=O)(=O)c2cn(C)cn2)[C@@H](C)CN([C@@H](C)CO)C(=O)c2cc(NC(=O)NC3CCCCC3)ccc2O1 | 7.41% (inactive)
CC(=O)C1=C(C)N(Cc2ccccc2)C(=S)NC1c1cccc(Br)c1 (configuration not stated) | -5.19% (inactive)
COc1ccc(C2=NN(C(=O)CCC(=O)O)C(c3cccs3)C2)cc1OC (configuration not stated) | -2.94% (inactive)
O=C([C@H]1[C@H](CO)[C@H]2Cn3c(ccc(C4=CCCC4)c3=O)[C@@H]1N2C(=O)c1ccncc1)N1CCCCC1 | -10.6% (inactive)
COc1cccc(-c2ccc(C3[C@H]4CNC[C@@H]3N4C(=O)Nc3ccc(F)cc3)cc2)c1 (some centres not stated) | -1.4% (inactive) and 18.6% (inactive)
Cc1nnc(SCC(=O)N2CCOCC2)[nH]c1=O | 58.6% (active)
C[C@@H]1CN([C@@H](C)CO)C(=O)c2cc(C3=CCCC3)cnc2O[C@H]1CN(C)Cc1ccccc1F | 3.87% (inactive)
Cc1ccccc1S(=O)(=O)N1CC(=O)N2[C@H](CO)[C@H](c3ccc(C#CC4CC4)cc3)[C@@H]2C1 | 5.14% (inactive)
C[C@H]1CN([C@@H](C)CO)C(=O)Cc2cc(NC(=O)Nc3cccc4ccccc34)ccc2O[C@@H]1CN(C)S(C)(=O)=O | -2.56% (inactive)

Structure (SMILES) | CPE inhibition
Cc1ccc(-c2cc(=O)c3ccc(F)cc3[nH]2)cc1 | 25% (active)
C[C@@H]1CN([C@H](C)CO)C(=O)c2cccc(NC(=O)CCCCCC(=O)Nc3ccccc3N)c2O[C@H]1CN(C)Cc1ccc(Oc2ccccc2)cc1 | -13.3% (inactive)
COc1ccc(NC(=O)CSc2nc(N)c(-c3ccccc3)c(=O)[nH]2)cc1 | 15.2% (inactive)
COc1ccccc1Cc1c(-c2ccc(F)cc2)nc2ccc(C)cn12 | -9.92% (inactive)
Nc1ncnc2c1ncn2[C@@H]1O[C@H](C(=O)N[C@@H](CCc2ccccc2)C(=O)N2CCCN(Cc3cccs3)CC2)[C@@H](O)[C@H]1O | -8.03% (inactive)
COc1cccc(S(=O)(=O)N[C@H]2CC[C@H](CC(=O)NC3CCC3)O[C@H]2CO)c1 | -5.34% (inactive)
C[C@@H]1CN([C@@H](C)CO)C(=O)c2cc(NC(=O)Nc3ccc4c(c3)OCO4)ccc2O[C@@H]1CN(C)C(=O)Nc1ccc2c(c1)OCO2 | -0.429% (inactive)
COc1ccccc1-c1ccc([C@@H]2[C@@H](CO)N3CCCCN(C(=O)c4ccncc4)C[C@@H]23)cc1 | -5.15% (inactive)
Cc1noc(C)c1S(=O)(=O)Nc1ccc2c(c1)C(=O)N([C@@H](C)CO)C[C@H](C)[C@H](CN(C)C(=O)Nc1ccc(C(F)(F)F)cc1)O2 | -2.38% (inactive)
COc1ccc(NC(=O)N(C)C[C@H]2OCCCC[C@@H](C)Oc3ccc(NC(=O)c4ccncc4)cc3C(=O)N([C@@H](C)CO)C[C@H]2C)cc1 | 4.05% (inactive)
CCS(=O)(=O)N1CCCCN2[C@@H](CO)[C@@H](c3ccc(-c4ccccc4)cc3)[C@@H]2C1 | 12.3% (inactive)
COc1ccc([Si](C)(C)[C@@H]2[C@@H](CCO)O[C@]3(C(=O)N(Cc4cccc(N5CCCCC5=O)c4)c4ccccc43)[C@H]2C)cc1 | 3.86% (inactive)
CCc1cccc(NC(=O)O[C@H]2[C@H](OC(=O)Nc3ccccc3-c3ccccc3)[C@H](OC(=O)Nc3ccccc3-c3ccccc3)[C@@H](OC)O[C@@H]2CO)c1 | 1.23% (inactive)
COc1ccc(-c2ccc(C3[C@@H]4CN(S(=O)(=O)c5cn(C)cn5)C[C@H]3N4)cc2)cc1 (some centres not stated) | 1.06% (inactive)
CC(=O)c1ccc(S(=O)(=O)NCC2CCN(C(=O)C(=O)c3cccs3)CC2)cc1 | -2.02% (inactive)
C[C@@H]1CN([C@H](C)CO)C(=O)c2cccc(NC(=O)C3CCCCC3)c2O[C@@H]1CN(C)C(=O)NC1CCCCC1 | 21.7% (active)
CO[C@H]1CN(C)C(=O)c2cc(NC(=O)c3cnccn3)ccc2OC[C@H](C)N(C(=O)C2CC2)C[C@H]1C | 7.36% (inactive)
CO[C@H]1CN(C)C(=O)c2ccc(NC(C)=O)cc2OC[C@H](C)N(CC2CC2)C[C@@H]1C | -14.7% (inactive)
CO[C@H]1CN(C)C(=O)c2cc(NC(=O)c3ccccc3)ccc2OC[C@H](C)NC[C@H]1C | -12.8% (inactive)
COC(=O)N1Cc2ccnnc2CC1c1ccccc1Br (configuration not stated) | -2.73% (inactive)
Cc1ccc(S(=O)(=O)Nc2ccc3c(c2)C(=O)N([C@@H](C)CO)C[C@@H](C)[C@H](CN(C)Cc2ccncc2)O3)cc1 | 35.3% (active)

Structure (SMILES) | CPE inhibition
C[C@H](CO)N1C[C@H](C)[C@@H](CN(C)S(=O)(=O)c2ccccc2)OCCCC[C@H](C)Oc2ccc(NC(=O)NC3CCCCC3)cc2C1=O | -3.62% (inactive)
NC(=O)c1ccc(Nc2ccc3nonc3c2[N+](=O)[O-])cc1 | -0.407% (inactive)
Cc1noc(C)c1S(=O)(=O)Nc1ccc2c(c1)C(=O)N([C@@H](C)CO)C[C@@H](C)[C@H](CN(C)Cc1ccc(-c3ccccc3)cc1)O2 | 35.7% (active)
O=C(c1ccncc1)N1CC[C@@H]2[C@H]1c1cc(Br)ccc1N[C@@H]2CO | -10.3% (inactive)
COc1ccc(S(=O)(=O)N(C)C[C@@H]2Oc3ccc(NC(=O)Cc4ccccc4)cc3CC(=O)N([C@@H](C)CO)C[C@H]2C)cc1 | -3.88% (inactive)
O=C(C1CCCC1)N1[C@H](CO)[C@@H](c2ccccc2)C12CN(CCC(F)(F)F)C2 | -3.05% (inactive)
C[C@@H]1CN([C@H](C)CO)C(=O)c2cc(C3=CCCC3)cnc2O[C@H]1CN(C)C | 0.588% (inactive)
Cc1ccc(S(=O)(=O)N(C)C[C@H]2OCc3ccccc3-c3ccccc3C(=O)N([C@@H](C)CO)C[C@@H]2C)cc1 | 0.795% (inactive)
Cc1nn(Cc2ccccc2)c(C)c1C(=O)NCCN1C(=O)S/C(=C\c2ccc(F)cc2)C1=O | -3.31% (inactive)
CCC(=O)N1[C@@H](CO)[C@@H]2c3ccccc3N(C(=O)c3ccccc3F)C[C@@H]21 | 26.9% (active)
Cc1noc(C)c1NC(=O)Nc1ccc2c(c1)C(=O)N([C@H](C)CO)C[C@@H](C)[C@@H](CN(C)Cc1ccncc1)OCCCC[C@H](C)O2 | 1.93% (inactive)
Cc1cccc(C)c1NC(=O)CNC(=O)c1ccc(N2CCOCC2)c([N+](=O)[O-])c1 | -8.12% (inactive)
C/C=C/c1ccc([C@@H]2[C@@H](CN(C)C(C)=O)N(C(=O)C3CC3)[C@H]2CO)cc1 | 41.4% (active)
C[C@H](CO)N1C[C@H](C)[C@@H](CN(C)C(=O)c2cnccn2)Oc2ncc(Br)cc2C1=O | 17.4% (inactive) and 62.5% (active)
O=C(NC(=S)Nc1ccc(S(=O)(=O)Nc2ncccn2)cc1)c1cccc(Br)c1 | -1.82% (inactive)
O=C(C[C@@H]1CC[C@H]2[C@@H](COC[C@@H](O)CN2C(=O)c2ccc3c(c2)OCO3)O1)NC1Cc2ccccc2C1 | 35.1% (active)
C[C@@H]1CN([C@@H](C)CO)C(=O)Cc2cc(NC(=O)Nc3ccc(C(F)(F)F)cc3)ccc2O[C@H]1CN(C)Cc1ccc(C(=O)O)cc1 | 30.9% (active)
C[C@@H]1CCCCO[C@@H](CN(C)C(=O)CCCN(C)C)[C@@H](C)CN([C@H](C)CO)C(=O)c2cc(NC(=O)Nc3ccc(F)cc3)ccc2O1 | 26.3% (active)
Cc1noc(C)c1S(=O)(=O)N(C)C[C@@H]1OCCCC[C@@H](C)Oc2ccc(NC(=O)Nc3ccccc3)cc2C(=O)N([C@H](C)CO)C[C@@H]1C | 3.34% (inactive)
C[C@H](NC(=O)C[C@H]1CC[C@H]2[C@@H](COC[C@H](O)CN2C(=O)Nc2cc(Cl)cc(Cl)c2)O1)c1ccccc1 | -1.1% (inactive)
